Laboratory results: PubChem BioAssay (NCATS)
Records with an inconclusive call do not appear. Activity calls are given as the source filed them. Unless noted, the call rests on the fitted dose curve; in most records, active means well fitted curve in the direction sought with a large enough effect in the repeat runs; inconclusive means weak or mixed curves; inactive means no such curve, though single readings can be large; an effect the other way counts as inactive or inconclusive.

Tested on: not listed separately
Assay: A High-Content qHTS Against Drug Library for the Identification of Small Molecules that Inhibit DYT1 Early Onset Primary Dystonia-Associated Cell Pathology (AID 1645839; calls by dose curve)
Conditions: HEK293 Flp-In EGFP-delE TorsinA, punctate imaging, 48 h; series mostly up to 91.7 µM; % pathology change, negative = correction: at the top concentration
Method in brief: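 Induced EGFP-delE TorsinA cells are imaged after 48 h of compound treatment. Punctate fusion-protein distribution gives the %pathology value, while nuclei counts flag toxicity. Wild-type EGFP-hTOR1A cells define the normal pattern.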

Q: For CC1(C)CC/C(=C/c2ccc(Cl)cc2)C1(O)Cn1cncn1 (stereo not given), which “% pathology change, negative = correction” value (“% pathology change” below) is on record?
A: -18.1% (inactive)

Q: With CC(O)CN1CCN(CC(=O)[O-])CCN(CC(=O)[O-])CCN(CC(=O)[O-])CC1.[Gd+3] (stereo not given) as the compound, how does the “% pathology change” value read?
A: 3.47% [at 46.1 µM] (inactive)

Q: With O=C(O)COc1nc(Cl)c(Cl)cc1Cl as the compound, how does the “% pathology change” value read?
A: -11% (inactive)

Q: For O=C(O)c1cc(Oc2ccc(C(F)(F)F)cc2Cl)ccc1[N+](=O)[O-], which “% pathology change” value is on record?
A: 4.66% [at 46.1 µM] (inactive)

Target: Cytochrome P450 2D6 (Homo sapiens) (UniProt P10635)
Assay: Cytochrome P450 family 2 subfamily D member 6 (CYP2D6) small molecule antagonists: luciferase biochemical (cell-free) qHTS assay (AID 1645840); further: nearly all actives have a fitted effect of over 55% in size; further: potency means the concentration at half of the fitted maximal effect; on activity change, negative = inhibition: on the % scale 0 is the no-effect control and ±100 the full control effect
Conditions: P450-Glo CYP2D6 enzyme, luciferin luminescence, 1 h; series mostly up to 57.4 µM; activity change, negative = inhibition: at the top concentration
Method in brief: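 P450-Glo CYP2D6 system: proluciferin substrate converted by enzyme to luciferin, read by luminescence proportional to activity. Enzyme-substrate mix with compound 10 min at room temperature, then NADPH regeneration 1 h before detection reagent.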

Sequence of Cytochrome P450 2D6 (Homo sapiens) (P10635 whole entry, looked up): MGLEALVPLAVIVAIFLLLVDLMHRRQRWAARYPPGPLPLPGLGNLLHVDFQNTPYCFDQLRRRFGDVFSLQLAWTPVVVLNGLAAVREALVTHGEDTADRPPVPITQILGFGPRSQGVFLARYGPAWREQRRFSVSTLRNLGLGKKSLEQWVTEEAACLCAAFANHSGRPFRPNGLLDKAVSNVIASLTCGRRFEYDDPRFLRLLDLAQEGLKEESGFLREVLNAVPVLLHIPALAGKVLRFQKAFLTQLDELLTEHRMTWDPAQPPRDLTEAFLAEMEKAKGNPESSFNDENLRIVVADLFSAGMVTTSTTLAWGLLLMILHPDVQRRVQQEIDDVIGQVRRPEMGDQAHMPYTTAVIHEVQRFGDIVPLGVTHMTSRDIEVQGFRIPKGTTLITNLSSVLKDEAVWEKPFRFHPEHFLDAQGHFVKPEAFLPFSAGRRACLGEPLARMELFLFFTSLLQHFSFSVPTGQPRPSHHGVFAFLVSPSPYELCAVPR

Q: With CCCCCCCCCC(CC)c1ccc(S(=O)(=O)O)cc1 (stereo not given) as the compound, how does the Potency read?
A: 26.7 µM (active)

Q: For CCc1c(C(=O)C(N)=O)c2c(OCC(=O)O)cccc2n1Cc1ccccc1, which “activity change, negative = inhibition” value is on record?
A: -12.7% (inactive)

Q: Which “activity change, negative = inhibition” value does the source give for C=CC(=O)NCNC(=O)C=C here?
A: -1.42% [at 115 µM] (inactive)

Q: Which Potency does the source give for CC(=O)[O][Hg][c]1ccccc1 here?
A: 0.617 µM (active)

Q: Which Potency does the source give for CCCN(CCC)c1c([N+](=O)[O-])cc(S(N)(=O)=O)cc1[N+](=O)[O-] here?
A: 29.1 µM (active)

Q: With O=C(O)CNC(=O)c1c(O)c2ccccc2n(Cc2ccccc2)c1=O as the compound, how does the “activity change, negative = inhibition” value read?
A: 11.8% (inactive)

Q: With O=[N+]([O-])c1ccc([As](=O)(O)O)cc1 as the compound, how does the “activity change, negative = inhibition” value read?
A: 2.29% (inactive)

Q: Which “activity change, negative = inhibition” value does the source give for ClC1=C(Cl)[C@]2(Cl)[C@@H]3[C@@H]4C[C@@H]([C@H]5O[C@@H]45)[C@@H]3[C@@]1(Cl)C2(Cl)Cl here?
A: 14.2% [at 115 µM] (inactive)

Q: With CC1(C)CC/C(=C/c2ccc(Cl)cc2)C1(O)Cn1cncn1 (stereo not given) as the compound, how does the Potency read?
A: 9.41 µM (active)

Q: Which Potency does the source give for C1CCC(NC2CCCCC2)CC1 here?
A: 1.23 µM (active)

Q: With CC(O)CN1CCN(CC(=O)[O-])CCN(CC(=O)[O-])CCN(CC(=O)[O-])CC1.[Gd+3] (stereo not given) as the compound, how does the “activity change, negative = inhibition” value read?
A: 13.4% (inactive)

Q: With COCC1(CO)C(=O)C2CCN1CC2 (stereo not given) as the compound, how does the “activity change, negative = inhibition” value read?
A: 2.02% (inactive)

Q: For O=S(=O)(O)C(F)(F)C(F)(F)C(F)(F)C(F)(F)C(F)(F)C(F)(F)C(F)(F)C(F)(F)F, which “activity change, negative = inhibition” value is on record?
A: -1.86% [at 115 µM] (inactive)

Q: With Cc1ccccc1-n1c(Cn2ncc3c(N)ncnc32)nc2cccc(C)c2c1=O as the compound, how does the “activity change, negative = inhibition” value read?
A: 7.84% (inactive)

Q: For O=C(Nc1ccncc1)C(=O)c1cn(Cc2ccc(Cl)cc2)c2ccccc12, which “activity change, negative = inhibition” value is on record?
A: -27.8% (inactive)

Q: For O=C(O)COc1nc(Cl)c(Cl)cc1Cl, which “activity change, negative = inhibition” value is on record?
A: -6.72% [at 115 µM] (inactive)

Q: Which “activity change, negative = inhibition” value does the source give for CCCCc1ccc(C(=O)O)nc1 here?
A: 2.12% (inactive)

Q: For O=C(NCC1CCOCC1)c1cnc(Nc2ccc(Cl)cc2Cl)nc1C(F)(F)F, which “activity change, negative = inhibition” value is on record?
A: -5.14% (inactive)

Target: Cytochrome P450 3A4 (Homo sapiens) (UniProt P08684)
Assay: Cytochrome P450 family 3 subfamily A member 4 (CYP3A4) small molecule antagonists: luciferase qHTS assay (AID 1645841); further: nearly all actives have a fitted effect of over 45% in size; further: potency means the concentration at half of the fitted maximal effect
Conditions: P450-Glo CYP3A4 enzyme assay, luciferin luminescence; series mostly up to 57.4 µM; activity change, negative = inhibition: at the top concentration
Method in brief: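 P450-Glo CYP3A4 enzyme with proluciferin substrate was preincubated with DMSO-dissolved compounds for 10 min at room temperature. NADPH regeneration solution started a 1 h reaction. Detection reagent stopped it, and luminescence was read after 20 min.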

Sequence of Cytochrome P450 3A4 (Homo sapiens) (P08684 whole entry, looked up): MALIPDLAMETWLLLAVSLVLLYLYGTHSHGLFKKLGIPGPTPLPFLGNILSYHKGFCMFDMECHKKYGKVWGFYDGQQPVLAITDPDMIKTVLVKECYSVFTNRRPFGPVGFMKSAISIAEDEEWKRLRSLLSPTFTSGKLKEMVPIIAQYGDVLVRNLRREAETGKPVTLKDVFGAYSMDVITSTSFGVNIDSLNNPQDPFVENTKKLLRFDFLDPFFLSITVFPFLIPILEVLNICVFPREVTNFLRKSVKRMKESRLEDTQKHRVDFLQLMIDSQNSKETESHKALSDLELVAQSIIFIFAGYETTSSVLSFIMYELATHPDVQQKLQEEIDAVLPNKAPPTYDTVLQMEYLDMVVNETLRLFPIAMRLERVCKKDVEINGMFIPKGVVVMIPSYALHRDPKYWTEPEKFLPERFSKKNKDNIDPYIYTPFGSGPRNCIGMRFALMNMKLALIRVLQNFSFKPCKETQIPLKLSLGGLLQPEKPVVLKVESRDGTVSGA

Q: For CC(=O)[O][Hg][c]1ccccc1, which Potency is on record?
A: 7.76 µM (active)

Q: With CCCN(CCC)c1c([N+](=O)[O-])cc(S(N)(=O)=O)cc1[N+](=O)[O-] as the compound, how does the Potency read?
A: 8.44 µM (active)

Q: With O=C(O)CNC(=O)c1c(O)c2ccccc2n(Cc2ccccc2)c1=O as the compound, how does the “activity change, negative = inhibition” value read?
A: 25.3% (inactive)

Q: With O=[N+]([O-])c1ccc([As](=O)(O)O)cc1 as the compound, how does the “activity change, negative = inhibition” value read?
A: -3.17% (inactive)

Q: Which “activity change, negative = inhibition” value does the source give for CCCCc1ccc(C(=O)O)nc1 here?
A: 37.1% (inactive)

Q: For O=C(NCC1CCOCC1)c1cnc(Nc2ccc(Cl)cc2Cl)nc1C(F)(F)F, which “activity change, negative = inhibition” value is on record?
A: -16.7% (inactive)

Target: Cytochrome P450 2C9 (Homo sapiens) (UniProt P11712)
Assay: Cytochrome P450 family 2 subfamily C member 9 (CYP2C9) small molecule antagonists: luciferase biochemical (cell-free) qHTS assay (AID 1645842); further: nearly all actives have a fitted effect of over 55% in size; further: potency means the concentration at half of the fitted maximal effect; on activity change, negative = inhibition: on the % scale 0 is the no-effect control and ±100 the full control effect
Conditions: P450-Glo CYP2C9 enzyme assay, luciferin luminescence; series mostly up to 57.4 µM; activity change, negative = inhibition: at the top concentration
Method in brief: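 P450-Glo CYP2C9 system: proluciferin substrate with enzyme in mix containing 0.4% BSA, 10 min at room temperature, then NADPH regeneration solution added and incubated 1 h at 37C. Detection reagent stopped reaction; luminescence read after 20 min as RLU.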

Sequence of Cytochrome P450 2C9 (Homo sapiens) (P11712 whole entry, looked up): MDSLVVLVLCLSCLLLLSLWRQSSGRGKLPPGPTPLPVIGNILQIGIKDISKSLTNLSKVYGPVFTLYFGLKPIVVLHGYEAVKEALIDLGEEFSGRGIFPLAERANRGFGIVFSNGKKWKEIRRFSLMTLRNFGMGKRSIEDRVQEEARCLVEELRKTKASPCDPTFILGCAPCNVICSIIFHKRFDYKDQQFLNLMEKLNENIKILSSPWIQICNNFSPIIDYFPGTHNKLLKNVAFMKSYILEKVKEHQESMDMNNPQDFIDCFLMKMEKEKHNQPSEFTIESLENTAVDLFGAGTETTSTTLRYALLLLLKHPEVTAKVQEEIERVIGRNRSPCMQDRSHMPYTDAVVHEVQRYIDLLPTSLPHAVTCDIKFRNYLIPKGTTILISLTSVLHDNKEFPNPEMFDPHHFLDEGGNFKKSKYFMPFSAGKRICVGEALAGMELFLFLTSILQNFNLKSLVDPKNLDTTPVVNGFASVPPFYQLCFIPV

Q: With CCCCCCCCCC(CC)c1ccc(S(=O)(=O)O)cc1 (stereo not given) as the compound, how does the Potency read?
A: 7.74 µM (active)

Q: Which “activity change, negative = inhibition” value does the source give for CCc1c(C(=O)C(N)=O)c2c(OCC(=O)O)cccc2n1Cc1ccccc1 here?
A: -0.252% (inactive)

Q: Which “activity change, negative = inhibition” value does the source give for C=CC(=O)NCNC(=O)C=C here?
A: 9.13% [at 115 µM] (inactive)

Q: With CC(=O)[O][Hg][c]1ccccc1 as the compound, how does the Potency read?
A: 2.45 µM (active)

Q: Which Potency does the source give for CCCN(CCC)c1c([N+](=O)[O-])cc(S(N)(=O)=O)cc1[N+](=O)[O-] here?
A: 3.77 µM (active)

Q: Which “activity change, negative = inhibition” value does the source give for O=[N+]([O-])c1ccc([As](=O)(O)O)cc1 here?
A: 9.69% (inactive)

Q: Which Potency does the source give for CC1(C)CC/C(=C/c2ccc(Cl)cc2)C1(O)Cn1cncn1 (stereo not given) here?
A: 0.611 µM (active)

Q: Which “activity change, negative = inhibition” value does the source give for C1CCC(NC2CCCCC2)CC1 here?
A: 1.65% (inactive)

Q: With CC(O)CN1CCN(CC(=O)[O-])CCN(CC(=O)[O-])CCN(CC(=O)[O-])CC1.[Gd+3] (stereo not given) as the compound, how does the “activity change, negative = inhibition” value read?
A: 0.614% (inactive)

Q: For COCC1(CO)C(=O)C2CCN1CC2 (stereo not given), which “activity change, negative = inhibition” value is on record?
A: 8.45% (inactive)

Q: Which Potency does the source give for O=S(=O)(O)C(F)(F)C(F)(F)C(F)(F)C(F)(F)C(F)(F)C(F)(F)C(F)(F)C(F)(F)F here?
A: 0.564 µM (active)

Q: With Cc1ccccc1-n1c(Cn2ncc3c(N)ncnc32)nc2cccc(C)c2c1=O as the compound, how does the Potency read?
A: 13.5 µM (active)

Q: Which Potency does the source give for O=C(Nc1ccncc1)C(=O)c1cn(Cc2ccc(Cl)cc2)c2ccccc12 here?
A: 0.301 µM (active)

Q: With O=C(O)COc1nc(Cl)c(Cl)cc1Cl as the compound, how does the “activity change, negative = inhibition” value read?
A: 3.41% [at 115 µM] (inactive)

Q: For CCCCc1ccc(C(=O)O)nc1, which “activity change, negative = inhibition” value is on record?
A: -24.7% (inactive)

Tested on: not listed separately
Assay: Confirmatory qHTS to identify inhibitors of SARS-CoV-2 cell entry (AID 1645844; calls by dose curve; further: nearly all actives have a fitted effect of over 45% in size; further: potency means the concentration at half of the fitted maximal effect; on activity, negative = inhibition: on the % scale 0 is the no-effect control and ±100 the full control effect)
Conditions: SARS-CoV-2 pseudotyped particle cell entry, luciferase; series mostly up to 57.2 µM; activity, negative = inhibition: at the top concentration
Method in brief: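 Using stable human ACE2 Expi293F cells, compounds preincubated 1 hr before spike pseudoparticle infection; luciferase signal after 48 hr at 37C, 5% CO2, normalised to spike PP and no-fusion-protein PP wells.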

Q: Which “activity, negative = inhibition” value does the source give for CCc1c(C(=O)C(N)=O)c2c(OCC(=O)O)cccc2n1Cc1ccccc1 here?
A: -22.4% (inactive)

Q: For Cc1ccccc1-n1c(Cn2ncc3c(N)ncnc32)nc2cccc(C)c2c1=O, which Potency is on record?
A: 7.64 µM (active)

Q: Which Potency does the source give for O=C(Nc1ccncc1)C(=O)c1cn(Cc2ccc(Cl)cc2)c2ccccc12 here?
A: 0.961 µM (active)

Tested on: not listed separately
Assay: Cytotoxicity counterscreen for inhibitors of SARS-CoV-2 cell entry (AID 1645845; calls by dose curve; further: nearly all actives have a fitted effect of over 50% in size; on activity change, negative = cytotoxicity: on the % scale 0 is the no-effect control and ±100 the full control effect)
Conditions: cell viability (SARS-CoV-2 entry assay cells); series mostly up to 57.1 µM; activity change, negative = cytotoxicity: at the top concentration; outcome: at the top concentration
Method in brief: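 After a 15 min room-temperature ATPLite 1step step, luminescence reflected ATP remaining in HEK293-ACE2 cells exposed to compound for 1 h plus 48 h at 37 C, with percent activity set by cell and no-cell controls.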

Q: For O=C(O)CNC(=O)c1c(O)c2ccccc2n(Cc2ccccc2)c1=O, which “activity change, negative = cytotoxicity” value is on record?
A: -5.89% (inactive)

Q: With O=[N+]([O-])c1ccc([As](=O)(O)O)cc1 as the compound, how does the “activity change, negative = cytotoxicity” value read?
A: 4.22% (inactive)

Q: For C1CCC(NC2CCCCC2)CC1, which “activity change, negative = cytotoxicity” value is on record?
A: 3.69% (inactive)

Q: With COCC1(CO)C(=O)C2CCN1CC2 (stereo not given) as the compound, how does the “outcome” value read?
A: inactive

Q: With Cc1ccccc1-n1c(Cn2ncc3c(N)ncnc32)nc2cccc(C)c2c1=O as the compound, how does the “outcome” value read?
A: inactive

Q: Which “outcome” value does the source give for O=C(NCC1CCOCC1)c1cnc(Nc2ccc(Cl)cc2Cl)nc1C(F)(F)F here?
A: inactive

Tested on: not listed separately
Assay: Primary qHTS to identify inhibitors of SARS-CoV-2 cell entry (AID 1645846; calls by dose curve; further: nearly all actives have a fitted effect of over 45% in size)
Conditions: SARS-CoV-2 pseudovirus cell entry assay, luminescence; activity change, negative = inhibition: at 57.1 µM (top of the series) unless noted; series mostly up to 57.1 µM; outcome: at the top concentration
Method in brief: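 Using luciferase-reporting pseudoviruses carrying Wuhan-Hu-1 spike, the screen tracks entry into stably ACE2-expressing cells over 48 hr. Activity is expressed relative to spike particles versus particles lacking any fusion protein.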

Q: Which activity change, negative = inhibition does the source give for CCc1c(C(=O)C(N)=O)c2c(OCC(=O)O)cccc2n1Cc1ccccc1 here?
A: -66.7%

Q: Which activity change, negative = inhibition does the source give for O=C(O)CNC(=O)c1c(O)c2ccccc2n(Cc2ccccc2)c1=O here?
A: 2.25%

Q: Which activity change, negative = inhibition does the source give for O=[N+]([O-])c1ccc([As](=O)(O)O)cc1 here?
A: 1.4%

Q: Which “outcome” value does the source give for C1CCC(NC2CCCCC2)CC1 here?
A: inactive

Q: For COCC1(CO)C(=O)C2CCN1CC2 (stereo not given), which activity change, negative = inhibition is on record?
A: -14.4%

Q: With Cc1ccccc1-n1c(Cn2ncc3c(N)ncnc32)nc2cccc(C)c2c1=O as the compound, how does the activity change, negative = inhibition read?
A: -50.6%

Q: With O=C(Nc1ccncc1)C(=O)c1cn(Cc2ccc(Cl)cc2)c2ccccc12 as the compound, how does the activity change, negative = inhibition read?
A: -75.6%

Q: Which activity change, negative = inhibition does the source give for O=C(NCC1CCOCC1)c1cnc(Nc2ccc(Cl)cc2Cl)nc1C(F)(F)F here?
A: -4.18%
